Source: PubChem
This is a sample that favours compounds with a hit; in the whole collection about 10% have one here.
HEK cytotox: kills HEK 293 cells; HEK 293 viability, ATP luminescence (CellTiter-Glo), 48-72 h; Potency, µM (highest dose often 115 µM), without a hit: at the highest dose activity change, negative = cytotoxicity, hits mostly inhibitors; 94,000 tested, 6.6% active; AID 1345083; note: nearly all actives have a fitted effect of over 60% in size
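qHTS cytotoxicity; HEK 293, 250 cells/well; compound pinned; 48 or 72 hr, 37 degree Celsius, 5% CO2, 95% humidity; CellTiter-Glo, 10 min RT; luminescence (ATP).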
NPR1 antag: blocks ANP-stimulated signaling of human Npr1 receptor; P16066; HEK293 hNpr1 GloSensor cGMP, ANP-stimulated luminescence; Potency, µM (highest dose often 46.3 µM), inactives show at the highest dose activity change, negative = inhibition, most hits filed as inhibitors; 76,000 tested, 1.6% active; AID 1347048; calls by dose curve; note: nearly all actives have a fitted effect of over 60% in size
Target sequence (P16066 whole entry, looked up): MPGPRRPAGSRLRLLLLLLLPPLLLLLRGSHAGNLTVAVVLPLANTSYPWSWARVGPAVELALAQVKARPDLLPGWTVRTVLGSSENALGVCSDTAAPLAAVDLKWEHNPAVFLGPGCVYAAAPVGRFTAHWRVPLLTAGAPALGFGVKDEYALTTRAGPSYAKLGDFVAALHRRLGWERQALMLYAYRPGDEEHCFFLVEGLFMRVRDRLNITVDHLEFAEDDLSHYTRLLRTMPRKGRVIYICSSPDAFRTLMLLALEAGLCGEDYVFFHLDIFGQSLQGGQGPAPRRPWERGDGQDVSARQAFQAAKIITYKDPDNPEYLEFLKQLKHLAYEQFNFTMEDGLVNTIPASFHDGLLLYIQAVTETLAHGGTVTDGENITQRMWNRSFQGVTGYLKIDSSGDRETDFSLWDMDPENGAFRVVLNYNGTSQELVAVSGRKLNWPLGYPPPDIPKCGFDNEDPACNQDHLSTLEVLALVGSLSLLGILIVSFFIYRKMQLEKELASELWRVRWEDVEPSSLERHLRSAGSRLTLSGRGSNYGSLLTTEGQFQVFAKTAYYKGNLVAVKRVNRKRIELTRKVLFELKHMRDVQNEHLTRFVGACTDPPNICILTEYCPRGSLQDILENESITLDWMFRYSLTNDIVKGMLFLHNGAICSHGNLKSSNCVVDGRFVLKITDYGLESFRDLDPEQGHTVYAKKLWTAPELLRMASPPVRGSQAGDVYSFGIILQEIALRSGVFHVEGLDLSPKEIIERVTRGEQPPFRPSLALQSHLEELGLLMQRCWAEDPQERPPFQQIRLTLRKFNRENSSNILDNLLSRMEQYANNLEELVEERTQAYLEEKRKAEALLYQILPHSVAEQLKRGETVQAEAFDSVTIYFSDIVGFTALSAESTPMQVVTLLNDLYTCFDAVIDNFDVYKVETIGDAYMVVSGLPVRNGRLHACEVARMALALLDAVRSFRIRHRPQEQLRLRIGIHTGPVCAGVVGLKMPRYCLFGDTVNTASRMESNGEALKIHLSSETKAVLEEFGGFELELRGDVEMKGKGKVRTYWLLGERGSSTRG
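HEK293 cells stably expressing human Npr1 and cGMP GloSensor pGS-40F, loaded 2 h with 2% GloSensor reagent, given compound 30 min at room temperature. Luminescence read before and 20 min after 0.1 nM hNppA.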
GPT2 inhibitor: blocks human glutamate pyruvate transaminase 2; Q8TD30; Recombinant GPT2, coupled pyruvate oxidase/HRP Amplex Red fluorescence; Potency, µM (series often up to 57.7 µM), for inactives: top-dose activity change, negative = inhibition, actives largely listed as inhibitors; 100,000 tested, 0.25% active; AID 1671188; note: nearly all actives have a fitted effect of over 60% in size
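Fluorescence of coupled pyruvate oxidase/HRP/Amplex Red system (50uM Amplex, 30 min, dark) reports pyruvate formed by GPT2. Enzyme reaction: 10ng/uL GPT2, 2mM L-alanine, 250uM a-KG, 30 min room temperature, pH 7.5; 50uM AOA control.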
Luciferase inh: blocks purified firefly luciferase enzyme activity; P08659; Potency, µM (doses to about 115 µM), usual class: inhibitors; 76,000 tested, 2.5% active; purified P. pyralis luciferase, luminescence, biochemical; note: nearly all actives have a fitted effect of over 65% in size
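Biochemical qHTS: compound (6-point titration) added to 10uM D-luciferin plus 10uM ATP in Tris acetate pH 7.5 buffer with Mg, Tween-20 and BSA, then purified enzyme at 10nM; light output imaged.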
3T3 cytotox: cytotoxic compounds in NIH 3T3 cells; NIH 3T3 viability, CellTiter-Glo ATP luminescence, 48-72 h; Potency, µM (doses to about 96.7 µM), inactives show top-dose activity change, negative = cytotoxicity, usual class: inhibitors; 94,000 tested, 4.3% active; note: nearly all actives have a fitted effect of over 55% in size
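ATP-dependent luminescence (CellTiter-Glo) served as the viability signal for NIH 3T3 cells treated with compound for 48 or 72 hr at 37 °C.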
Active calls of the source: *; [ ] = dose if it differs, or a comment. Unless noted, calls come from the whole dose curve; as a rule, active = well fitted curve in the direction sought with a large enough effect; inconclusive = small, poorly fitted or top-dose-only effect, or another doubt; inactive = no such curve, though single readings can be large; an effect the other way counts as inactive or inconclusive. % is set by controls: 0 for no effect and ±100 for the full control effect; potency is the fitted concentration of half-maximal effect.

How did NC(=O)c1ccc(NC(=O)c2cc3n(n2)CC(c2ccc(Br)cc2)OC3)cc1 (configuration not stated) do in these assays?
HEK cytotox: 35µM*; NPR1 antag: inconclusive; GPT2 inhibitor: inactive; Luciferase inh: inactive; 3T3 cytotox: inconclusive

What do the screens show for `CC(C)C(=O)N1CCC(Oc2cccnc2)C1` (configuration not stated)?
HEK cytotox: 6%; NPR1 antag: -15%; GPT2 inhibitor: -28%; Luciferase inh: inactive; 3T3 cytotox: -2%

What do the screens show for `CSCCC(=O)N1CCCC(CCc2ccccc2F)C1` (configuration not stated)?
HEK cytotox: inconclusive; NPR1 antag: -4%; GPT2 inhibitor: inactive; Luciferase inh: inactive; 3T3 cytotox: 40µM*

What do the screens show for `COc1ccc(C(=O)NC2CCN(c3nccc(Nc4ccccc4OC)n3)CC2)cc1`?
HEK cytotox: -18%; GPT2 inhibitor: inactive; 3T3 cytotox: -6%

Results for CNC(=O)C1(C)CN(Cc2ccccc2)Cc2ccc(Nc3ccccc3)nc21 (configuration not stated) ?
HEK cytotox: 79µM*; NPR1 antag: inconclusive; GPT2 inhibitor: -1%[88.5 µM]; Luciferase inh: inconclusive; 3T3 cytotox: inconclusive

What do the screens show for `CCOc1ccc(NC(=O)Cn2c(-c3cccc(Cl)c3)nc(C)c(CCO)c2=O)cc1`?
HEK cytotox: inconclusive; NPR1 antag: -11%; GPT2 inhibitor: 5%; Luciferase inh: inactive; 3T3 cytotox: 32µM*

Results for CS(=O)(=O)c1ccc(CN2C[C@H](O)C[C@H]2c2nc(-c3ccc(F)cc3)no2)cc1 ?
HEK cytotox: -25%[172 µM]; NPR1 antag: -3%[70.6 µM]; GPT2 inhibitor: 4%[88.5 µM]; Luciferase inh: 45µM*; 3T3 cytotox: -12%[138 µM]

How did COc1ccc(C(=O)N2CCN(c3cc(C(F)(F)F)ncn3)CC2)cc1F do in these assays?
HEK cytotox: inconclusive; NPR1 antag: inconclusive; GPT2 inhibitor: 3%; Luciferase inh: inactive; 3T3 cytotox: inconclusive

Results for CC(=O)Nc1ccc(NC(=O)c2c(C)oc3ccn(Cc4ccc(F)cc4)c(=O)c23)cc1 ?
HEK cytotox: inconclusive; NPR1 antag: -4%; GPT2 inhibitor: -3%; Luciferase inh: inactive; 3T3 cytotox: -13%

What do the screens show for `Cc1cc(C)cc(-c2ccc(CN3CCCC3C(=O)NCc3cccnc3)cc2)c1` (configuration not stated)?
HEK cytotox: 50µM*; GPT2 inhibitor: inactive; 3T3 cytotox: inconclusive

Results for O=C(NCC1CCCCC1)C1CCN(c2nccc(Nc3ccccc3Cl)n2)CC1 ?
HEK cytotox: 35µM*; GPT2 inhibitor: inactive; 3T3 cytotox: 32µM*

Results for CC(C)OCCCNC(=O)CCC1CCN(C(=O)c2ccccc2)CC1 ?
HEK cytotox: 13%; NPR1 antag: 3%; GPT2 inhibitor: inactive; Luciferase inh: inactive; 3T3 cytotox: inactive

What do the screens show for `COCC(=O)N1CCc2nc(C3CC3)nc(-c3ccc(Cl)cc3)c2C1`?
HEK cytotox: inactive; NPR1 antag: 2%; GPT2 inhibitor: 2%; Luciferase inh: inactive; 3T3 cytotox: -5%

What do the screens show for `Cc1cc2nc(CO[C@H]3CN(C4CCC4)C[C@H]3F)[nH]c2cc1C`?
HEK cytotox: -19%[172 µM]; NPR1 antag: 4%[70.6 µM]; GPT2 inhibitor: 4%[88.5 µM]; Luciferase inh: inconclusive; 3T3 cytotox: inconclusive

How did COc1ccccc1CNC(=O)C1CCCN(Cc2cccc(-c3ccc(F)cc3F)c2)C1 (configuration not stated) do in these assays?
HEK cytotox: inconclusive; GPT2 inhibitor: inactive; 3T3 cytotox: inconclusive

How did CCC(CC)C(=O)NC[C@@H]1C=C(C)[C@H](Cc2nc3ccc(F)cc3[nH]2)C[C@H]1C(C)C do in these assays?
HEK cytotox: inconclusive; NPR1 antag: -28%[70.6 µM]; GPT2 inhibitor: 2%[88.5 µM]; Luciferase inh: inactive; 3T3 cytotox: 100µM*

Results for CCCc1nc(C(=O)N2CCN(c3nc4ccccc4s3)CC2)cs1 ?
HEK cytotox: inconclusive; NPR1 antag: inconclusive; GPT2 inhibitor: 0%[11.5 µM]; Luciferase inh: inactive; 3T3 cytotox: inconclusive

Results for COc1ccc(S(=O)(=O)N2CCOC[C@H](Oc3ccccc3)C2)cc1 ?
HEK cytotox: 63µM*; NPR1 antag: -9%[70.6 µM]; GPT2 inhibitor: 0%[88.5 µM]; Luciferase inh: inactive; 3T3 cytotox: inconclusive

Results for Cc1nc(NC(=O)C2CC(=O)N(c3n[nH]c4cccc(F)c34)C2)sc1C (configuration not stated) ?
HEK cytotox: inconclusive; NPR1 antag: 2%; GPT2 inhibitor: 1%; Luciferase inh: inactive; 3T3 cytotox: -9%

Results for Cn1cccc1CN1CCCC2(C1)C(=NC1CCCCC1)NC(=O)N2c1cccnc1 (configuration not stated) ?
HEK cytotox: 3%; GPT2 inhibitor: -28%; 3T3 cytotox: inconclusive

Results for CC(C)NC(=O)C1CCCCN1Cc1ccc(-c2ccsc2)cc1 (configuration not stated) ?
HEK cytotox: 50µM*; GPT2 inhibitor: inactive; 3T3 cytotox: inconclusive

How did COc1ccc(Nc2ccnc(N3CCN(C(=O)Cc4cccc(Cl)c4)CC3)n2)cc1 do in these assays?
HEK cytotox: inconclusive; GPT2 inhibitor: -6%; 3T3 cytotox: 28µM*

What do the screens show for `CCN(CC)C(=O)c1coc(COc2ccc3c(c2)C(c2ccc(C)cc2)N(C(=O)C2CC2)CC3)n1` (configuration not stated)?
HEK cytotox: 10µM*; NPR1 antag: -25%; GPT2 inhibitor: -8%; Luciferase inh: inactive; 3T3 cytotox: inconclusive

What do the screens show for `Cc1cc(C)cc(-c2ccc(CN3CCCC(NC(=O)Nc4ccc(Cl)cc4)C3)cc2)c1` (configuration not stated)?
HEK cytotox: -4%; GPT2 inhibitor: 5%; 3T3 cytotox: -14%

What do the screens show for `Cc1cc(C)cc(-c2ccc(CN3CCCC3C(=O)N3CCN(Cc4ccccc4)CC3)cc2)c1` (configuration not stated)?
HEK cytotox: 20µM*; GPT2 inhibitor: 4%; 3T3 cytotox: 13µM*

Results for COCCNC(=O)C1CCCN(Cc2cccc(-c3cccc(C)c3)c2)C1 (configuration not stated) ?
HEK cytotox: inconclusive; GPT2 inhibitor: inactive; 3T3 cytotox: inconclusive

Results for COc1ccc(F)cc1-c1cccc(C(=O)NCCNC(=O)Cc2cccc(Cl)c2)c1 ?
HEK cytotox: inconclusive; GPT2 inhibitor: inactive; 3T3 cytotox: 40µM*

How did Cc1ccc(C(=O)NC2CCN(c3cc(-c4cccs4)[nH]n3)CC2)c(C)c1 do in these assays?
HEK cytotox: inconclusive; NPR1 antag: 0%; GPT2 inhibitor: inactive; Luciferase inh: inactive; 3T3 cytotox: 32µM*
